The values that follow come from PubChem BioAssay (EPA / NIEHS).

A short description of assay [1]: CCTE_Mundy_HCI_hNP1_Casp3_7: CCTE's Caspase-Glo 3/7 Assay in human neuroprogenitor cells for Apoptosis, Mundy Lab (AID 2284240). The essentials: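 Neuroepithelial-lineage stem cells from WA09 embryonic cells were treated with chemicals after 40–44 h of culture. Twenty-four hours later, caspase-3/7 activation was detected luminescently after a 30 min room-temperature reagent step, with DMSO as baseline.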

Assay [2] in a line: CCTE_Mundy_HCI_hNP1_CellTiter: CCTE's Cell Titer-Glo 2 Assay in human neuroprogenitor cells for Viability, Mundy Lab (AID 2284241; active = hit-call score of the fitted dose curve at least 0.9, where 1 is the maximum;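 as to AC50: a hit is a drop in ATP luminescence versus DMSO meaning reduced viability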). The essentials: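 Measures ATP content in human neural progenitors derived from WA09 embryonic cells. Read-out at 26.5 hours after dosing, with DMSO serving as the negative control and baseline.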
(In general: Cellular ATP, detected with luciferase, serves as a proxy for viable cell number.)

Assay [3] can be described thus: CCTE_Mundy_HCI_Cortical_Synap_Neur_Matur_NeuronCount: CCTE's Synaptogenesis and Neurite Maturation Assay in rat cortical cells for Neuron Count, Mundy Lab (AID 2284242; active = hit-call score of the fitted dose curve at least 0.9, where 1 is the maximum;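 as to AC50: neuron number from Hoechst nuclei and MAP2 staining by high-content imaging; hits reduce neuron count versus DMSO baseline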). The essentials:
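Cortical cells from rat are plated, treated with AraC at DIV 5, and exposed to test chemicals with a media change at DIV 7. At DIV 12 they are fixed and immunostained (MAP2, synaptophysin), and imaged neuron counts are compared against DMSO controls.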

Read-out in assay [4]: Interleukin 17F (IL17F), IL17F (gene 112744)
In words: BSK_BT_xIL17F: BioMAP Diversity Plus: BT Assay for Interleukin 17F (IL17F) Biomarker Activity (AID 2284243). As to conditions: primary human B cells with PBMC. The essentials:
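Luminex readout of IL-17F secretion, 24 h; cells: human B cells with PBMC; positive-direction analysis, DMSO control.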

Read-out in assay [5]: Actin alpha 1 (ACTA1), ACTA1 (gene 58)
The assay is described as follows: BSK_MyoF_ACTA1: BioMAP Diversity Plus: MyoF Assay for Actin alpha 1 (ACTA1) Biomarker Activity (AID 2284244). As to conditions: primary human lung fibroblasts. The essentials:
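Cells were exposed to chemical for 24 h before a-SMA levels were quantified by ELISA in human lung fibroblasts. Increases were fitted against DMSO as negative control; parallel SRB staining (0.1% after 10% TCA fixation, 560 nm) assessed cytotoxicity.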

Read-out in assay [6]: Interleukin 2 (IL2), IL2 (gene 3558)
The assay is described as follows: BSK_BT_xIL2: BioMAP Diversity Plus: BT Assay for Interleukin 2 (IL2) Biomarker Activity (AID 2284245). As to conditions: primary human B cells with PBMC. The essentials:
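The BT system combines human B cells with peripheral blood mononuclear cells. Twenty-four hours after chemical dosing, secreted IL-2 was measured with xMAP bead technology, and responses were analyzed as increases over DMSO controls.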

Read-out in assay [7]: Basic fibroblast growth factor (bFGF), FGF2 (gene 2247)
The assay is described as follows: BSK_MyoF_bFGF: BioMAP Diversity Plus: MyoF Assay for Basic fibroblast growth factor (bFGF) Biomarker Activity (AID 2284246). As to conditions: primary human lung fibroblasts. The essentials: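 Chemicals are added to human lung fibroblast cultures and incubated 24 h. bFGF is then measured by ELISA, while parallel cultures receive SRB staining for total protein as a cytotoxicity check. Data are fitted upward against DMSO.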

Read-out in assay [8]: Collagen IV, COL4A1 (gene 1282)
The assay is described as follows: BSK_MyoF_CollagenIV: BioMAP Diversity Plus: MyoF Assay for Collagen IV Biomarker Activity (AID 2284247). As to conditions: primary human lung fibroblasts. The essentials:
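Human lung fibroblast system, 24 h chemical exposure. Endpoint: Collagen IV by ELISA, upward fit vs DMSO.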

Read-out in assay [9]: Plasminogen activator inhibitor-1 (PAI1), SERPINE1 (gene 5054)
The assay is described as follows: BSK_MyoF_PAI1: BioMAP Diversity Plus: MyoF Assay for Plasminogen activator inhibitor-1 (PAI1) Biomarker Activity (AID 2284256). As to conditions: primary human lung fibroblasts. The essentials:
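In this multiplexed primary-cell system, fibroblasts from human lung received compound for 24 h before ELISA detection of PAI-1; overt toxicity was checked by SRB (0.1%, TCA-fixed, 560 nm) in parallel wells.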

Read-out in assay [10]: Interleukin-8 (IL8), CXCL8 (gene 3576)
The assay is described as follows: BSK_MyoF_IL8: BioMAP Diversity Plus: MyoF Assay for Interleukin-8 (IL8) Biomarker Activity (AID 2284261). As to conditions: primary human lung fibroblasts. The essentials: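 DMSO-normalised, upward-fitted IL-8 ELISA signal; human lung fibroblasts, 24 h chemical treatment.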

Read-out in the next assay: Decorin, DCN (gene 1634)
The assay is described as follows: BSK_MyoF_Decorin: BioMAP Diversity Plus: MyoF Assay for Decorin Biomarker Activity (AID 2284265). As to conditions: primary human lung fibroblasts. The essentials: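 In this multiplexed fibroblast system, secreted or surface decorin is detected by ELISA one day after dosing, with increases scored against the DMSO vehicle.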

Assay [11] can be described thus: BSK_MyoF_SRB: Viability Assessment in the BioMAP Diversity Plus: MyoF Assay (AID 2284267).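 Also: total protein by SRB absorbance in parallel cultures as cytotoxicity measure; cells assessed 24 h after compound addition.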 As to conditions: primary human lung fibroblasts. The essentials: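 Confluent human lung fibroblasts were exposed to test chemicals for 24 h. Parallel wells were then fixed in 10% TCA, stained with 0.1% sulforhodamine B and measured at 560 nm. DMSO served as baseline for curve fitting.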

Read-out in assay [12]: Matrix Metallopeptidase 1 (MMP1), MMP1 (gene 4312)
In words: BSK_MyoF_MMP1: BioMAP Diversity Plus: MyoF Assay for Matrix Metallopeptidase 1 (MMP1) Biomarker Activity (AID 2284268). As to conditions: primary human lung fibroblasts. The essentials: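 Fibroblasts from human lung receive compound for 24 h before ELISA quantitation of MMP1. DMSO serves as baseline, and the endpoint is fitted for signal gain.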

Read-out in assay [13]: TIMP metallopeptidase inhibitor 1 (TIMP1), TIMP1 (gene 7076)
In words: BSK_MyoF_TIMP1: BioMAP Diversity Plus: MyoF Assay for TIMP metallopeptidase inhibitor 1 (TIMP1) Biomarker Activity (AID 2284269). As to conditions: primary human lung fibroblasts. The essentials:
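Fibroblasts from human lung are dosed with chemical, cultured 24 h, and assayed for TIMP-1 by ELISA. Increases over the DMSO baseline are scored, with SRB total-protein staining run in parallel for cytotoxicity.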

A short description of assay [14]: IUF_NPC2c_oligodendrocyte_migration_120hr: Leibniz Research Institute for Environmental Medicine (IUF) 120-hour Neural Progenitor Cell Migration Assay for Oligodendrocyte Migration (NPC2c) (AID 2284297).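 Also: O4-positive oligodendrocyte migration distance divided by radial glia migration distance.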 The essentials: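 Using fetal brain neural progenitor spheres differentiating in N2 medium at 37C, compounds were present for 120 h. Oligodendrocyte migration distance, normalized to radial glia migration, was measured from imaged O4 staining.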

A short description of assay [15]: IUF_NPC2a_radial_glia_migration_120hr: Leibniz Research Institute for Environmental Medicine (IUF) 120-hour Neural Progenitor Cell Migration Assay for Radial Glia Migration (NPC2a) (AID 2284298). The essentials: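 Exposure of 0.3 mm primary hNPC spheres runs day 0 to 120 h with a half-volume medium change at day 3. Fixed cells get Hoechst staining; high-content analysis of nuclear positions yields radial glia migration distance per well, compared against DMSO controls.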

Assay [16] in a line: IUF_NPC2b_neuronal_migration_120hr: Leibniz Research Institute for Environmental Medicine (IUF) 120-hour Neural Progenitor Cell Migration Assay for Neuron Migration (NPC2b) (AID 2284300). The essentials: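 Fetal human NPC spheres migrate on PDL/laminin during 120 h compound treatment; neuronal migration distance, glia-normalized, scored versus DMSO control.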
Assay [17] is described as follows: IUF_NPC3_neuronal_differentiation_120hr: Leibniz Research Institute for Environmental Medicine (IUF) 120-hour Neuronal Differentiation Assay (NPC3) (AID 2284301). The essentials: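 Neuronal differentiation of primary human neural progenitors measured by high-content imaging: percent TUBB3+ of Hoechst+ nuclei within migrated area at 120 h, seven-point serial dilution plus solvent control, gain or loss relative to DMSO.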

Assay [18] can be described thus: IUF_NPC4_neurite_length_120hr: Leibniz Research Institute for Environmental Medicine (IUF) 120-hour Neuronal Morphology Assay for Neurite Length (NPC4) (AID 2284302). The essentials:
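Neurons from differentiating human fetal neural progenitor spheres are scored for average neurite length after five days of compound exposure. Fitting uses DMSO as negative control.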

Assay [19] is described as follows: IUF_NPC5_oligodendrocyte_differentiation_120hr: Leibniz Research Institute for Environmental Medicine (IUF) 120-hour Oligodendrocyte Differentiation Assay (NPC5) (AID 2284304; active = hit-call score of the fitted dose curve at least 0.9, where 1 is the maximum;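 also: primary human fetal neural progenitor spheres plated to migrate and differentiate; share of O4-positive cells among Hoechst nuclei found by CNN image analysis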). The essentials:
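After plating on poly-D-lysine/laminin, fetal-derived hNPC spheres differentiated for 120 h at 37C in compound-containing N2 medium, refreshed by half on day 3. O4 immunostaining over Hoechst nuclei in the migration zone gave oligodendrocyte percentage relative to DMSO.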

Several values for one entry are separate records, joined by “and”; a condition that tells them apart may be missing. Equal values may be shown once. Records with an inconclusive call do not appear. The source holds several records for some structures; these can differ, active in one and inactive in another. Activity calls are given as the source filed them. The calls were made as follows, unless noted: active = hit-call score of the fitted dose curve at least 0.9, where 1 is the maximum; inactive = score below 0.9.

By AC50 is commonly meant the midpoint of the concentration-response curve, whichever way the signal moves.

For `O=[N+]([O-])c1cc(C(F)(F)F)c(Cl)c([N+](=O)[O-])c1Nc1ncc(C(F)(F)F)cc1Cl`, the AC50 in [1] is 2.95 µM (active); in [2] it was 2.4 µM (active); in assay [3] it was 0.717 µM (active); in assay [4], 1.35 µM (active); in [5], 2.27 µM (active); in [6] it was 3.34 µM (active). Moreover, the AC50 in [7] is 3.75 µM (active); in assay [8] it was 2.27 µM (active); in [9], 2.2 µM (active); in [10], 20 µM (active); with Decorin, DCN (gene 1634), 5.88 µM (active); in assay [11], 2.6 µM (active). In addition, the AC50 in assay [12] was 3.25 µM (active); in assay [13], 3.9 µM (active); in assay [14], 0.736 µM (active); in assay [15], 0.832 µM (active); in assay [16], 0.796 µM (active); in [17], 0.601 µM (active). The AC50 is 1.02 µM (active) in assay [18] and 1.3 µM (active) in assay [19].
Consider `CC(=NC#N)N(C)Cc1ccc(Cl)nc1`, for which the outcome in [1], in assay [2], in [14], in [15], in [16] and in [17] was inactive. In addition, the molecule was classed as inactive in [18].
For `S=C1NCCN1`, the result in assay [1], in assay [2], in [3], in assay [14], in [15] and in [16] was inactive. In addition, the result in assay [17], in [18] and in assay [19] was inactive.
Regarding `CCOC(=O)CC(SP(=O)(OC)OC)C(=O)OCC` (stereo not given), the molecule was called inactive in assay [1], in assay [2], in assay [14], in assay [15], in [16] and in assay [17]. For the same molecule, the call in [18] and in assay [19] was inactive.
Regarding `CN1COCN(Cc2cnc(Cl)s2)C1=N[N+](=O)[O-]`, the call in assay [1], in [2], in assay [3], in assay [14], in assay [15] and in assay [16] was inactive. For the same molecule, the molecule was classed as inactive in assay [17], in [18] and in assay [19].
In the case of `CCOP(=O)(NC(C)C)Oc1ccc(SC)c(C)c1` (stereo not given), the molecule was called inactive in assay [1], in assay [3], in [14], in [16], in assay [17] and in assay [18]. Moreover, the values for the concentration at half-maximal activity (AC50) in [2], in [15] and in assay [19] were 51 µM (active), 33.7 µM (active) and 10.2 µM (active), respectively.
Take `CSC1=N[C@@](C)(c2ccccc2)C(=O)N1Nc1ccccc1`: the molecule was classed as inactive in [1], in assay [2], in assay [14], in [15], in assay [16] and in assay [17]. Besides, the molecule was called inactive in assay [18].
As to `CCCCSP(=O)(SCCCC)SCCCC`, the AC50 in [1] was 35.8 µM (active) and 32.8 µM (active); in assay [2], 66.9 µM (active); in assay [3] it was 86 µM (active) and 24.4 µM (active). The result in [14], in assay [15], in [16], in assay [17], in assay [18] and in assay [19] was inactive.
Consider `COP(=O)(OC)OC(Br)C(Cl)(Cl)Br` (stereo not given), for which the half-maximal activity concentration (AC50) in assay [1] is 11.9 µM (active); in [2] it was 17.8 µM (active) and 85 µM (active); in assay [3] it was 26.1 µM (active); in assay [14], 34.9 µM (active); in [15] it was 35.4 µM (active); in [16], 38.1 µM (active). For the same molecule, the results for the AC50 in assay [17] and in [18] were 40.9 µM (active) and 23.5 µM (active), respectively. In addition, the molecule was classed as inactive in assay [1] and in assay [3].
Turning to `CCOP(=O)(SC(C)CC)N1CCSC1=O` (stereo not given), the molecule was called inactive in [1] and in [2].
Take `CCOP(=O)(OCC)Oc1cc(C)nc(C(C)C)n1`: the outcome in assay [1], in assay [2], in assay [14], in [15], in assay [16] and in assay [17] was inactive. In addition, the molecule was classed as inactive in [18] and in assay [19].
Consider `CCCSP(=O)(OCC)SCCC`, for which the molecule was classed as inactive in assay [1], in assay [2], in assay [3], in assay [14], in assay [15] and in [16]. Besides, the molecule was classed as inactive in assay [17], in assay [18] and in [19]. Moreover, the half-maximal activity concentration (AC50) in assay [3] was 3.79 µM (active).
Take `CCOP(=S)(OCC)SCCSCC`: the outcome in assay [1], in [3], in [14], in assay [15], in assay [16] and in assay [17] was inactive. Besides, the result in assay [18] was inactive.
For `CCCSP(=O)(OCC)Oc1ccc(Br)cc1Cl` (stereo not given), the molecule was called inactive in [1], in [2] and in assay [3].
For `C[N+]1(C)CCCCC1`, the call in [1], in [14], in [15], in assay [16], in assay [17] and in assay [18] was inactive. Besides, the result in [19] was inactive.
